Source: PubChem
KCC2 mod: modulators of human KCC2 chloride dependent transport; Q9H2X9; KCC2 cells, thallium flux FluoZin-2 fluorescence; B-score of Tl+ flux slope (higher = more flux/activation; lower = inhibition) at 10 µM; hit rate 2.2% among 190,000; AID 1456;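 active means thallium flux slope and its plate-corrected score both differing from the plate sample mean at a set confidence after two filtering rounds, in either direction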;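 further: slope of fluorescence scaled to starting intensity during 10 to 20 s after thallium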
Calpain2 inh: calpain II (pig) inhibition; purified calpain II, fluorogenic peptide substrate, 30 min; inhibition, % at 16 µM; hit rate 0.37% among 220,000;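 active means inhibition above about 50%, limit read from the data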
Lmaj promast: reduces viability of Leishmania major promastigotes; resazurin fluorescence viability; inhibition, % at 10 µM; hit rate 9% among 200,000; in the data active means inhibition above about 50%;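 further: promastigotes grown with compound for 44 hours at 28 °C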
ROMK primary: modulators of human ROMK potassium channel; Tet-inducible ROMK, thallium flux fluorescence; actives lie on both sides; B-score at 10 µM; hit rate 2% among 130,000; AID 1918;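 active means signal ratio slope over the read window, or its plate-corrected B-score, at least 3 SD from the plate mean, either direction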;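 further: B-score of the F/F0 ratio slope over 7 to 12 s after thallium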
WT yeast gro inh: growth inhibition of WT yeast, mitochondrial fusion screen; mitochondrial fusion phenotypic screen, WT strain; inhibition, % at 10 µM; hit rate 2.1% among 190,000; AID 1362; in the data active means inhibition above about 58%; tested in S. cerevisiae
The depositor's hits bear a star. Shown are actives, neighbours in structure and some others; about 12% of the full set was active somewhere.

Results for CCOC(=O)c1nc2ccccc2c(=O)n1-c1ccc(C)cc1 ?
KCC2 mod: -0.27; Calpain2 inh: -2; Lmaj promast: -1; ROMK primary: 0.41

How did N=C1c2ccccc2CN1NC(=O)c1ccc(Br)cc1 do in these assays?
KCC2 mod: -0.041; Calpain2 inh: 5; Lmaj promast: 6; ROMK primary: 0.087; WT yeast gro inh: -1

Results for O=c1[nH]c(=O)n(-c2ccc(Br)cc2)c(O)c1C=NCCN1CCCCC1 ?
KCC2 mod: 1.7; Calpain2 inh: -7; ROMK primary: 0.76

How did COc1ccc(-c2nn(CCC#N)cc2C(=O)Nc2ccccc2Br)cc1[N+](=O)[O-] do in these assays?
KCC2 mod: -0.23; Calpain2 inh: 7

How did O=C1NC(=O)N(c2ccc(Cl)cc2)C(=O)/C1=C/c1coc2ccc(O)cc2c1=O do in these assays?
KCC2 mod: -4.6*; Calpain2 inh: 21; ROMK primary: -8*

Results for Cc1cc(/C=C2/C(=O)NC(=O)N(c3ccc(Br)cc3)C2=O)c(C)n1C ?
KCC2 mod: -0.4; Calpain2 inh: -28

How did CC1C(c2cccs2)=[N+]([O-])C(C)(C(=O)c2cccs2)N1O (stereo not drawn) do in these assays?
KCC2 mod: 0.59; Calpain2 inh: 26; Lmaj promast: -6; ROMK primary: 0.55; WT yeast gro inh: 14

What do the screens show for `O=C(Nc1ccc2c(c1)OCO2)c1cn(Cc2ccc(F)cc2)nn1`?
Calpain2 inh: -33; Lmaj promast: 10; ROMK primary: 0.38; WT yeast gro inh: 19

What do the screens show for `CCOC(=O)c1[nH]ncc1CN1CCCC(C(=O)c2cccc(Cl)c2)C1` (stereo not drawn)?
KCC2 mod: 0.32; Calpain2 inh: 7

What do the screens show for `Brc1ccc2c(c1)C(OC1CN3CCC1CC3)c1ccccc1CS2` (stereo not drawn)?
KCC2 mod: 0.53; Calpain2 inh: -23; Lmaj promast: 100*; WT yeast gro inh: 82*

How did C=CCN1C(=O)NC(=O)/C(=C\c2ccc(-c3ccccc3[N+](=O)[O-])o2)C1=O do in these assays?
KCC2 mod: -0.4; Calpain2 inh: -41; Lmaj promast: -4; ROMK primary: 0.58; WT yeast gro inh: -11

Results for CC(C)(C)C(O)C(Oc1ccc(Cl)cc1)n1cncn1 (stereo not drawn) ?
KCC2 mod: -0.64; Calpain2 inh: 8; Lmaj promast: 82*; WT yeast gro inh: -61

Results for O=C(CN1CC=C(c2ccccc2)CC1)Nc1cc(Cl)ccc1Cl ?
KCC2 mod: -0.46; Calpain2 inh: 9; Lmaj promast: 55*; ROMK primary: -0.51; WT yeast gro inh: 24

How did CCC(C)NS(=O)(=O)c1ccc(OCC(=O)N2CCN(CC)CC2)cc1 (stereo not drawn) do in these assays?
KCC2 mod: 0.12; Calpain2 inh: 26; Lmaj promast: 0; WT yeast gro inh: 17

How did CC1=C(/C=C/c2ccccc2)CCN(C)C1 do in these assays?
KCC2 mod: 0.17; Calpain2 inh: 13; Lmaj promast: 99*; ROMK primary: -1.2; WT yeast gro inh: 7

Results for C(#CCN1CCOCC1)COC/C=C/c1ccccc1 ?
KCC2 mod: 0.042; Calpain2 inh: 17; Lmaj promast: 1; ROMK primary: -0.19; WT yeast gro inh: 6

How did OC(Cc1ccccc1)(c1ccccc1)C1CN2CCC1CC2 (stereo not drawn) do in these assays?
KCC2 mod: 0.028; Calpain2 inh: -6; Lmaj promast: 92*; ROMK primary: -1.8; WT yeast gro inh: -4

What do the screens show for `Cc1ccc(S(=O)(=O)N(C)C)cc1NC(=O)C(C)[N+]12CCN(CC1)CC2` (stereo not drawn)?
KCC2 mod: -0.75; Calpain2 inh: -19; Lmaj promast: -6; ROMK primary: 0.083; WT yeast gro inh: -9

How did COc1cccc(C(=O)C2CCCN(Cc3cnn(C(C)C)c3)C2)c1 (stereo not drawn) do in these assays?
Calpain2 inh: -21; Lmaj promast: 71*; ROMK primary: 0.13; WT yeast gro inh: 3

How did Cc1nn(Cc2ccccc2)c(Cl)c1C(=O)OCC(=O)N1CCCC1 do in these assays?
KCC2 mod: 0.072; Calpain2 inh: 10; Lmaj promast: -5; ROMK primary: -1; WT yeast gro inh: -1

What do the screens show for `N#CC1=C(N)Oc2cc(O)ccc2C1c1ccc2c(c1)OCO2` (stereo not drawn)?
KCC2 mod: -0.19; Calpain2 inh: 24; Lmaj promast: 6; ROMK primary: -0.11; WT yeast gro inh: -4

Results for O=C(CNC(=O)OCc1ccccc1)NCC(=O)Nc1ccc(Br)cc1C(=O)c1ccccc1 ?
KCC2 mod: -2.5; Calpain2 inh: 18; Lmaj promast: 70*; WT yeast gro inh: -6

Results for O=C(CCCN1CCC2(CC1)C(=O)NCN2c1ccccc1)c1ccc(F)cc1 ?
KCC2 mod: -0.0068; Calpain2 inh: -6; Lmaj promast: 1; WT yeast gro inh: -1

What do the screens show for `c1ccc2c(CN3CCN(C4CCCCC4)CC3)c[nH]c2c1`?
KCC2 mod: 0.78; Calpain2 inh: 10; Lmaj promast: 75*; ROMK primary: -1; WT yeast gro inh: 6

What do the screens show for `Cc1ccc(C(=O)Nc2ccc(Cl)cc2C(=O)c2ccccc2)cc1`?
KCC2 mod: 0.58; Lmaj promast: 99*

What do the screens show for `CN1C(=O)C(=Cc2ccc(SC3CCCCC3)o2)C(=O)N(C)C1=O`?
KCC2 mod: 0.24; Calpain2 inh: -16; Lmaj promast: 22; ROMK primary: 2.7; WT yeast gro inh: 5

Results for Nc1c(C(=O)OC2CCCCC2)c2nc3ccccc3nc2n1CC1CCCO1 (stereo not drawn) ?
KCC2 mod: -0.28; Lmaj promast: 81*; WT yeast gro inh: 21

Results for CCOC(=O)c1c(-n2c(C)cc(/C=C3/C(=O)NC(=O)N(CC)C3=O)c2C)sc2c1CCCC2 ?
Lmaj promast: 96*

Results for Cc1cc(C=C2C(=O)N(C)C(=S)N(C)C2=O)c(C)n1-c1ccncc1 ?
KCC2 mod: -0.37; Calpain2 inh: -16

Results for CN1CCN(c2ccc([N+](=O)[O-])c(NCc3ccco3)c2)CC1 ?
KCC2 mod: -0.017; Calpain2 inh: -11; Lmaj promast: 100*; ROMK primary: -0.7; WT yeast gro inh: -6

What do the screens show for `O=C(Oc1ccc([N+](=O)[O-])cc1)N1CCC(N2CCCCC2)CC1`?
KCC2 mod: 0.061; Calpain2 inh: 4; Lmaj promast: 93*; ROMK primary: 1; WT yeast gro inh: 9

Results for O=C(c1ccc(C(F)(F)F)cc1)C1CCCN(Cc2ccncc2)C1 (stereo not drawn) ?
KCC2 mod: -1.3; Calpain2 inh: -9; Lmaj promast: 89*; ROMK primary: -1.3; WT yeast gro inh: 3

What do the screens show for `Cc1cccc(OP(=O)(Oc2ccccc2)OC(c2ccccc2)C(F)(F)F)c1` (stereo not drawn)?
KCC2 mod: -0.86; Calpain2 inh: 10; Lmaj promast: 19; ROMK primary: -0.48; WT yeast gro inh: 46

What do the screens show for `CCOC(=O)c1c(C)n(Cc2ccccc2)c2ccc(OCC(O)Cn3nc(C)cc3C)cc12` (stereo not drawn)?
KCC2 mod: 0.7; Calpain2 inh: 13; Lmaj promast: 18; WT yeast gro inh: 66*
